The supplement of paper PMC10981050
Values joined by “and” are separate entries in the source; they are usually repeats but may differ in a detail not shown here. Equal entries are not always repeated. Structures can show the parent of a compound that is named as a salt.

Legend:
Test in all cases: cell viability relative to vehicle control; higher = less cytotoxic
Details in all cases: 10 µM
K562 = test system: K562
How it was run: (§1)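 Mutant clones made by CRISPR editing and their isogenic wild-type counterparts, from four leukaemia lines, were exposed to a single 10 µM dose of each library compound for 48 h. The supernatant was then removed and CellTiter-Glo luminescence was read. Viability was reported as percent of the on-plate vehicle control.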

MARIMO = test system: MARIMO
How it was run: as §1

MOLM14 = test system: MOLM14
How it was run: as §1

OCI-AML2 = test system: OCI-AML2
How it was run: as §1

Row | Structure (SMILES) | cell viability (K562; SRSF2 genotype: SRSF2 P95H/wt) | cell viability (K562; SRSF2 genotype: SRSF2 wt/wt) [%] | cell viability (MARIMO; SRSF2 genotype: SRSF2 P95H/wt) [%] | cell viability (MARIMO; SRSF2 genotype: SRSF2 wt/wt) [%] | cell viability (MOLM14; SRSF2 genotype: SRSF2 P95H/wt) [%] | cell viability (MOLM14; SRSF2 genotype: SRSF2 wt/wt) [%] | cell viability (OCI-AML2; SRSF2 genotype: P95H/wt) [%] | cell viability (OCI-AML2; SRSF2 genotype: wt/wt) [%]
1 | O=C(O)CCc1c[nH]c2ccccc12 [3-Indolepropionic acid] | 92.7% and 95.1% | 102 | 98.8 | 96.4 | 97.8 | 96.9 | 103 | 98.3
2 | O=C1Nc2ccc(I)cc2C1=Cc1cc(Br)c(O)c(Br)c1 | 96.6% and 89.4% | 90.1 | 89.9 | 109 | 84.7 | 93.8 | 86.7 | 90.7
3 | C[C@@H](c1nc(-c2ccc(C#N)cc2)cs1)[C@](O)(Cn1cncn1)c1cc(F)ccc1F [Isavuconazole] | 45.7% and 47.6% | 48.5 | 39.3 | 33 | 44.8 | 26 | 38.7 | 28
4 | CNCC[C@H](Oc1cccc2ccccc12)c1cccs1 [Duloxetine HCl (Cymbalta)] | 45.7% and 60.1% | 54.7 | 55 | 61.4 | 55.9 | 70.9 | 46.2 | 53.5
5 | Nc1ccn([C@@H]2O[C@H](CO)[C@@H](O)C2(F)F)c(=O)n1 [Gemcitabine (Gemzar)] | 89% and 104% | 101 | 21.3 | 24.4 | 4.86 | 1.1 | 7.55 | 8.99
6 | CC(C(=O)O)c1ccc(-c2ccccc2)c(F)c1 (configuration not stated) [Flurbiprofen] | 107% and 105% | 103 | 106 | 99 | 104 | 105 | 108 | 102
7 | N[C@H]1CC[C@H](N[C@@H]2C[C@H]2c2ccccc2)CC1 | 96% and 97.8% | 93.3 | 89.7 | 88.5 | 87.5 | 86.2 | 71.3 | 84.6
8 | O=c1cc(-c2ccccc2)oc2cc(O[C@@H]3O[C@H](CO[C@@H]4O[C@H](CO)[C@@H](O)[C@H](O)[C@H]4O)[C@@H](O)[C@H](O)[C@H]3O)c(O)c(O)c12 [Oroxin B] | 101% and 105% | 98.7 | 102 | 104 | 112 | 107 | 95.6 | 98.6
9 | COc1cc(NC(=O)c2ccc(-c3ccc(Cl)cc3)o2)cc(OC)c1 | 105% and 102% | 103 | 99 | 105 | 113 | 115 | 97.4 | 92.8
10 | CNc1cc(-c2cccc(Cl)c2Cl)nc(N)n1 | 15.8% and 28.9% | 29.6 | 12.2 | 9.54 | 9.14 | 2.78 | 6 | 11.5
11 | CC1=CC(=O)CC(C)(C)C1(O)/C=C/C(C)=C\C(=O)O (configuration not stated) [Abscisic Acid (Dormin)] | 102% and 99.2% | 98.1 | 101 | 110 | 104 | 101 | 105 | 102
12 | S=C(NCc1ccc2c(c1)OCO2)N1CCN(c2ncnc3c2oc2ccccc23)CC1 [Amuvatinib (MP-470)] | 62.3% and 74.9% | 64.2 | 50.3 | 41.5 | 68.2 | 76.4 | 28 | 42.5
13 | Cc1nc(Nc2n[nH]c3c2CN(C(=O)N[C@H](CN(C)C)c2ccccc2)C3(C)C)c2sccc2n1 | 13.2% and 22.6% | 14.3 | 5.65 | 3.34 | 0.49 | 0.42 | 0.9 | 10.7
14 | C=CCc1cc(OC)c(OC)c(OC)c1 [Elemicin] | 106% and 105% | 113 | 111 | 104 | 105 | 109 | 109 | 123
15 | CC(C)(C#N)c1cc(Cn2cncn2)cc(C(C)(C)C#N)c1 [Anastrozole] | 102% and 109% | 107 | 97.4 | 105 | 103 | 99.1 | 93.5 | 95.3
16 | O=[N+]([O-])c1ccc(Nc2nc(N3CCOCC3)nc(N3CCOCC3)n2)cc1 | 99% and 99.5% | 95.7 | 95.7 | 95.8 | 112 | 99.8 | 107 | 116
17 | CCOC(=O)c1csc(Nc2ccc(Cl)cc2)n1 | 97.1% and 103% | 92.5 | 81 | 92.8 | 111 | 111 | 75.6 | 71.8
18 | CCCC(CCC)C(=O)O[C@H]1C[C@H]2CC[C@@H](C1)[N+]2(C)C [anisotropine methylbromide] | 101% | 104 | 106 | 107 | 98 | 101 | 106 | 93.6
19 | CC(C)c1cccc(O)c(=O)c1 | 87.6% and 88.1% | 83.2 | 79.5 | 70.3 | 93.5 | 96.4 | 59.6 | 59.8
